Assay outcomes deposited in PubChem by SRMLSC.
An excerpt weighted towards active compounds, which were near 6.5% of everything screened.
Abs 340nm = absorbance at 340 nm. fold change at 10 µM. compound absorbance at 340 nm, fold over control. 65,000 tested, under 10 active. AID 708;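 active = at 10 µM dose, initial 340 nm absorbance at least 2 fold that of control wells; inactive = change under 2 fold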;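 note: initial absorbance extrapolated from kinetic A340 decline of NADH oxidation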
Fluor 339 460 = intrinsic fluorescence of library compounds, ex339/em460 – biochemical, MLSMR library, data from DPM-DC assay, artefact control, profiling panel; compound autofluorescence, ex339/em460 nm, NADH buffer; active compounds read high; 1 = no-compound wells, NADH background; fluorescence fold increase at 10 µM; 65,000 compounds, 5.5% hits; AID 709;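 active = at 10 µM, mean starting fluorescence two-fold or more over control wells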;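 note: signal is the first read of a kinetic run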
Spn MK inh = inhibitors of Streptococcus pneumoniae mevalonate kinase | purified MK, PK/LDH-coupled NADH absorbance 340 nm | inhibition, % at 10 µM | 65,000 compounds, 0.48% hits | AID 555;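 active = ranked among the strongest by inhibition in the single 10 µM screen, a fixed top-ranked set picked for dose follow-up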
Spn DPM-DC inh = blocks S. pneumoniae diphosphomevalonate decarboxylase; purified DPM-DC, PK/LDH coupled NADH fluorescence; 65,000 compounds, 0.49% hits; calls only at 10 µM;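 active = the 320 compounds with the highest percent inhibition in the single-dose primary screen, excluding strongly autofluorescent ones, cut at about 32% in these data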;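 note: kinetic rate of NADH fluorescence loss reporting ADP formed by the decarboxylase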
NADH coupling = blocks coupling enzymes of NAD/NADH assays; coupled PK/LDH NADH assays, four targets; IC50, µM (titrated, usually from 10 µM), without a hit: top-dose inhibition; 65,000 compounds, 0.02% hits; AID 774;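 active = single-dose screening hits from any of four coupled enzyme assays that gave an IC50 when retested across doses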;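 note: the DPM-DC format reads NADH fluorescence rather than 340 nm absorbance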
Spn PMK inh = S. pneumoniae PMK inhibition; 65,000 compounds, 0.49% hits; purified PMK, PK/LDH-coupled NADH absorbance 340 nm; inhibition, % at 10 µM;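 active = top-ranked compounds by inhibition in the single 10 µM screen, taking a fixed number of the strongest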;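 note: 0% = full reaction with DMSO carrier and 100% = background rate without enzyme reaction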
* hit, by the source's call.

For CCn1c(SCC(=O)N2CCN(c3ccccc3F)CC2)nnc1-c1ccoc1C the results were Abs 340nm 1, Fluor 339 460 1.1, Spn MK inh 8, Spn DPM-DC inh inactive, NADH coupling 7% and Spn PMK inh 13.
`COc1ccc(NC(=O)C2=C(C)Nc3ncnn3C2c2ccccc2C(F)(F)F)c(OC)c1` (stereo not given) gave Abs 340nm 1, Fluor 339 460 1.2, Spn MK inh 6, Spn DPM-DC inh inactive, NADH coupling 4% and Spn PMK inh 6.
`CC(C)(C)OC(=O)N1CCCC1C(=O)NCCc1ccccc1` (stereo not given) gave Abs 340nm 1, Fluor 339 460 1.2, Spn MK inh 9, Spn DPM-DC inh inactive, NADH coupling 4% and Spn PMK inh 3.
`Cc1[nH]n(C(C)(C)C)c(=O)c1Sc1ccc(Cl)cc1` gave Abs 340nm 1, Fluor 339 460 1.1, Spn MK inh 0, Spn DPM-DC inh inactive, NADH coupling 4% and Spn PMK inh 7.
Screening COc1cc(C)nc(OCCNS(=O)(=O)c2cc(C)ccc2C)n1 returned Abs 340nm 0.98, Fluor 339 460 1, Spn MK inh 2, Spn DPM-DC inh inactive, NADH coupling 7% and Spn PMK inh 19.
For Cc1cc(NS(=O)(=O)c2ccc(-c3ccccc3)cc2)no1 the results were Abs 340nm 1, Fluor 339 460 0.98, Spn MK inh 9, Spn DPM-DC inh inactive, NADH coupling 4% and Spn PMK inh 0.
For COc1ccc(NCc2nnc(SCC(=O)c3ccc(OC)cc3)n2C)cc1 the results were Abs 340nm 1.1, Fluor 339 460 1, Spn MK inh 7, Spn DPM-DC inh inactive, NADH coupling 4% and Spn PMK inh 1.
Screening O=C1CSc2ccc(C(=O)N3CCN(c4ccccn4)CC3)cc2N1 returned Abs 340nm 1, Fluor 339 460 1.1, Spn MK inh 2, Spn DPM-DC inh inactive, NADH coupling 4% and Spn PMK inh 10.
For CC(C)c1nc2oc3c(NCc4ccccn4)ncnc3c2c2c1COC(C)(C)C2 the results were Abs 340nm 1, Fluor 339 460 3*, Spn MK inh 12, Spn DPM-DC inh active, NADH coupling 20% and Spn PMK inh 14.
`CCN(CC)CCOC(=O)c1c(C)n(C)c2ccc(OC)cc12` gave Abs 340nm 1, Fluor 339 460 1.1, Spn MK inh 0, Spn DPM-DC inh inactive, NADH coupling 2% and Spn PMK inh 5.
Screening COc1ccc(NC(=O)Cn2nnc(-c3ccccc3NC(=O)c3ccco3)n2)cc1 returned Abs 340nm 1, Fluor 339 460 2.1*, Spn MK inh 0, Spn DPM-DC inh inactive, NADH coupling 7% and Spn PMK inh 9.
Screening CC1CN(c2cc3nccnc3cc2F)CC(C)O1 (stereo not given) returned Abs 340nm 1.1, Fluor 339 460 1.2, Spn MK inh 10, Spn DPM-DC inh inactive, NADH coupling 5% and Spn PMK inh 6.
For COCCn1nnnc1C(C(C)C)N(Cc1cccnc1)Cc1cc2cc(OC)ccc2[nH]c1=O (stereo not given) the results were Abs 340nm 1.1, Fluor 339 460 2.4*, Spn MK inh 11, Spn DPM-DC inh inactive, NADH coupling 18% and Spn PMK inh 14.
Screening O=C(O)COc1ccc2nsnc2c1Cl returned Abs 340nm 1, Fluor 339 460 3.7*, Spn MK inh 9, NADH coupling 10% and Spn PMK inh 10.
For CN1C(=O)C2(C(C#N)=C(N)Oc3c2oc(CO)cc3=O)c2ccccc21 (stereo not given) the results were Abs 340nm 1, Fluor 339 460 1.1, Spn MK inh 0, Spn DPM-DC inh inactive, NADH coupling 0% and Spn PMK inh 0.
`CCC(c1nnnn1Cc1ccc(F)cc1)N(CCCO)Cc1cc2cc3c(cc2[nH]c1=O)OCO3` (stereo not given) gave Abs 340nm 1.1, Fluor 339 460 2.2*, Spn MK inh 1, Spn DPM-DC inh inactive, NADH coupling 5% and Spn PMK inh 8.
For Cc1ccc2[nH]c(=O)c3cc(C(=O)N4CCN(C(=O)c5ccco5)CC4)sc3c2c1 the results were Abs 340nm 1.1, Fluor 339 460 2*, Spn MK inh 13, NADH coupling 11% and Spn PMK inh 8.
For Cc1ccc(-c2nc3nc4ccccc4nc3n2Cc2ccco2)cc1 the results were Abs 340nm 1.1, Fluor 339 460 2*, Spn MK inh 10, Spn DPM-DC inh inactive, NADH coupling 12% and Spn PMK inh 13.
Screening COC(=O)C1=C(C)NC2=C(C(=O)CCC2)C1c1ccccn1 (stereo not given) returned Abs 340nm 1.1, Fluor 339 460 2.1*, Spn MK inh 4, NADH coupling 5% and Spn PMK inh 5.
Screening COC(=O)c1cnn2c3c(c(C)nc12)CCCC3 returned Abs 340nm 0.99, Fluor 339 460 4.8*, Spn MK inh 3, NADH coupling 14% and Spn PMK inh 24.
For CN1C(=O)c2ccccc2N(C)C1c1ccc2c(c1)OCO2 (stereo not given) the results were Abs 340nm 0.98, Fluor 339 460 3.9*, Spn MK inh 8, NADH coupling 8% and Spn PMK inh 7.
`CC12CCC(c3c(C(=O)Nc4nccs4)nn(-c4ccccc4)c31)C2(C)C` (stereo not given) gave Abs 340nm 0.99, Fluor 339 460 1.1, Spn MK inh 6, Spn DPM-DC inh inactive, NADH coupling 8% and Spn PMK inh 17.
For c1csc(-c2nnc(-c3ccc(N4CCOCC4)cc3)o2)c1 the results were Abs 340nm 1.2, Fluor 339 460 3.7*, Spn MK inh 9, NADH coupling 14% and Spn PMK inh 19.
Screening COc1ccc(OC)c2c(N3CC(C)OC(C)C3)cc(C(F)(F)F)nc12 (stereo not given) returned Abs 340nm 1, Fluor 339 460 2.1*, Spn MK inh 5, Spn DPM-DC inh inactive, NADH coupling 14% and Spn PMK inh 20.
Cn1cc(Cl)c(C(=O)N2CCN(c3ncccn3)CC2)n1 was read as Abs 340nm 1, Fluor 339 460 1.3, Spn MK inh 8, Spn DPM-DC inh inactive, NADH coupling 3% and Spn PMK inh 0.
CCSc1nc(-c2ccc(OC)cc2)ccc1C#N was read as Abs 340nm 1, Fluor 339 460 2*, Spn MK inh 2, Spn DPM-DC inh inactive, NADH coupling 1% and Spn PMK inh 0.
`O=c1oc2c(CN3CCCCC3)c(O)ccc2cc1-c1nc2ccccc2[nH]1` gave Abs 340nm 1, Fluor 339 460 4*, Spn MK inh 12, NADH coupling 8% and Spn PMK inh 4.
`O=C(O)C(Oc1ccc2c3c(c(=O)oc2c1)CCC3)c1ccccc1` (stereo not given) gave Abs 340nm 1.2, Fluor 339 460 3.7*, Spn MK inh 9, NADH coupling 5% and Spn PMK inh 1.
For Cc1ccsc1-c1nc(CSCC(=O)NCc2ccc3c(c2)OCO3)c(C)o1 the results were Abs 340nm 1, Fluor 339 460 1.2, Spn MK inh 6, Spn DPM-DC inh inactive, NADH coupling 6% and Spn PMK inh 6.
